Measurements reported in PubChem BioAssay (NCATS).
Records with an inconclusive call do not appear. Active and inactive are the calls of the source. Unless noted, calls follow the shape of the dose curve; as a rule, active = well fitted curve in the direction sought with a large enough effect; inconclusive = small, poorly fitted or top-dose-only effect, or another doubt; inactive = no such curve, though single readings can be large; an effect the other way counts as inactive or inconclusive.

Tests used:
[1] = Confirmation and Secondary Assay for Modulators of Hemoglobin Beta Chain Splicing at IVS2 654 locus (AID 910);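 also: HeLa cells stably carrying EGFP split by mutant beta-globin IVS2-654 intron; per-well total GFP intensity by laser scanning cytometry after 2-day treatment; % of control where 0% means no effect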
Procedure, shortened: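 Readout: per-well total peak green fluorescence (488 nm ex, 500–520 nm em) from objects 5–250 µm, reflecting correct splicing of an EGFP-654 reporter. Compounds were applied for 2 days at 37 °C to overnight-plated HeLa EGFP-654 cells; controls were DMSO and 500 nM IVS2-654 PNA.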

[2] = Confirmation and Secondary Assay for Modulators of Hemoglobin Beta Chain Splicing at IVS2 705 locus (AID 930);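 also: HeLa cells stably expressing the EGFP-705 splicing reporter; % of control where 0% means no effect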
Procedure, shortened: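 HeLa cells stably carrying EGFP interrupted by mutant beta-globin IVS2-705 intron (CMV-driven) were seeded at 500 cells/well, treated next day with compound for 2 days at 37C; corrected splicing restores EGFP, read as total peak GFP intensity per well.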

[3] = qHTS Assay for Lipid Storage Modulators (AID 1519; calls by dose curve; as to activity change, negative = inhibition: % is scaled to controls: 0 for no effect and ±100 for the full control effect); conditions: Drosophila S3 cells, BODIPY lipid droplet/cell ratio, laser cytometry, cells loaded with oleic acid
Procedure, shortened: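 Cells seeded at 5,000 per well were treated with compounds over a concentration series and loaded with oleic acid (400 uM, as added). Lipid droplet fluorescence (488 nm excitation, 500-530 nm channel) was read by laser-scanning cytometry and normalized to 20 uM Triacsin C.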

[4] = tested on: Zika virus NS2B-NS3 protease (linked construct); assay: 384 well plate NINDS Rhodamine confirmatory qHTS for Zika virus inhibitors (AID 1347164);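 also: fluorescence from protease cleavage of Ac-LKRR-rhodamine 110 substrate; potency is read from the fitted curve at half-maximal effect; nearly all actives have a fitted effect of over 65% in size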
Procedure, shortened: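 Linked NS2B-NS3 protease (final 5, 30 or 60 nM) preincubated ~15 minutes with compounds, then 10 microM Ac-LKRR-Rhodamine 110 added. Fluorescence (485/538 nm) read after 25 minutes at room temperature, normalized to no-enzyme and no-inhibitor controls.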

[5] = tested on: Zika virus NS2B-NS3 protease (linked construct); assay: Primary screen NINDS Rhodamine qHTS for Zika virus inhibitors (AID 1347160); also: potency is read from the fitted curve at half-maximal effect; nearly all actives have a fitted effect of over 55% in size
Procedure, shortened: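 Purified NS2B-NS3 protease with the NS2B hydrophilic domain joined by a flexible linker (25 nM) in 10 mM Tris-HCl pH 8.0, 0.01% Tween 20, preincubated 15 min at RT with compound; Rhodamine110 peptide substrate 1.5 µM; fluorescence change over 15 min; 4-parameter Hill fit.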

[6] = A2780 Cisplatin Sensitive Ovarian Cancer Cell Toxicity qHTS against the NCATS CANVASS Library (AID 1347353); also: nearly all actives have a fitted effect of over 60% in size; also: potency is read from the fitted curve at half-maximal effect
Procedure, shortened: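 A2780 cells, 750/well, settled 4 h at 37 °C, then treated with an 11-point compound series for 72 h. Viability was read as ATPLite luminescence after 10 min at room temperature, with bortezomib as control.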

[7] = qHTS for Activators of p53 Stress Response Pathway screened against the NCATS CANVASS Library (AID 1347388); also: potency is read from the fitted curve at half-maximal effect
Procedure, shortened: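 Beta-lactamase reporter driven by p53 response elements in HCT-116 cells, read as the 460 nm/530 nm emission ratio after CCF4 loading, following 16 h of exposure to an 11-point series. Cell viability was measured in the same wells by CellTiter-Glo luminescence.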

[8] = Viability qHTS for inhibitors of the SERCaMP assay screened against the NCATS CANVASS Library (AID 1347400); also: nearly all actives have a fitted effect of over 70% in size; also: potency is read from the fitted curve at half-maximal effect
Procedure, shortened: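 SH-SY5Y-GLuc SERCaMP MJH297-derived cells, 1000/well, plated 4 h, then exposed to compounds in an 11-point qHTS series for 48 h at 37C. Viability read as CellTiter-Glo luminescence.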

[9] = NCATS anti-infectives library activity on the primary C. elegans qHTS viability assay (AID 1745855; calls by dose curve)
Procedure, shortened: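 Viability read-out is GFP fluorescence of PE254-GFP-FLuc C. elegans, measured by laser cytometry (488 nm) at day 0, 3 and 7. Ten L1 worms per well were incubated 7 days at 21 °C with compounds and bacterial capsules in S medium.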

[10] = qHTS for Antimalaria activity screened against the NCATS CANVASS Library (AID 1347380); also: nearly all actives have a fitted effect of over 40% in size; also: potency is read from the fitted curve at half-maximal effect;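 as to activity change, negative = inhibition: Plasmodium falciparum strain Dd2 asexual parasites grown in red blood cells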
Procedure, shortened: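 Red blood cells infected with P. falciparum Dd2 (2.5% hematocrit final, 0.3% parasitemia) were exposed to compounds in an 11-point qHTS series for 72 hr at 37C under 5% O2 and 5% CO2. Lysis buffer with SYBR Green was then added for 18 hr, and fluorescence was read at 485/535 nm.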

[11] = qHTS for activators of Nrf2/ARE signaling pathway screened against the NCATS CANVASS Library (AID 1347391); also: nearly all actives have a fitted effect of over 60% in size; also: potency is read from the fitted curve at half-maximal effect
Procedure, shortened: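 ARE-bla HepG2 beta-lactamase reporter cells exposed to compounds for 16 h at 37C; CCF4 substrate 2 h, fluorescence at ex 405 nm, em 460/530 nm. Viability by CellTiter-Glo luminescence.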

[12] = OV-SAHO Cancer Cell Toxicity qHTS against the NCATS CANVASS Library (AID 1347348); also: nearly all actives have a fitted effect of over 55% in size; also: potency is read from the fitted curve at half-maximal effect
Procedure, shortened: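 Cells were seeded at 1000 per well, allowed 4 h at 37 degrees C/5% CO2, then pin-treated with an 11-point compound series. After 72 h, viability was read as CellTiter-Glo luminescence following 15min at room temperature.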

[13] = qHTS assay for small molecule disruptors of mitochondrial membrane potential screened against the NCATS CANVASS Library (AID 1347389); also: nearly all actives have a fitted effect of over 60% in size; also: potency is read from the fitted curve at half-maximal effect
Procedure, shortened: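 HepG2 cells (2,000/well) plated overnight, then exposed to compounds in 11-point qHTS series for 1 h at 37C before 30 min Mito-MPS dye; depolarization read as fall in red aggregate (590 nm) to green monomer (535 nm) fluorescence.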

[14] = Vero-766 cells viability qHTS against the NCATS CANVASS Library: Counterscreen for Zika virus inhibition assay (AID 1347394); also: % is scaled to controls: 0 for no effect and ±100 for the full control effect; nearly all actives have a fitted effect of over 60% in size
Procedure, shortened: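 Vero 766 cells (1000/well), without Zika virus, were exposed to compounds for 72 h at 37C. Viability was measured by CellTiter Glo luminescence. Media-only wells served as 100% inhibition.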

In the case of `CC1COC2=C1C(=O)C(=O)c1c2ccc2c1CCCC2(C)C` (stereo unspecified), the outcome [1] is reported as “inactive”, the outcome [2] is reported as “inactive” and the activity change, negative = inhibition ([3]; at 57.5 µM (top of the series)) is reported as 2.92% (inactive). The max response ([3]; measured here: cell count channel max response) was -7.49%, the max response ([3]; measured here: lipid channel max response) was -5.49% and the Potency [4] was 79.4 µM (active).
In the case of `O=C(OC[C@H]1O[C@@H](OC(=O)c2cc(O)c(O)c(O)c2)[C@H](OC(=O)c2cc(O)c(O)c(O)c2)[C@@H](OC(=O)c2cc(O)c(O)c(O)c2)[C@@H]1OC(=O)c1cc(O)c(O)c(O)c1)c1cc(O)c(O)c(O)c1`, the Potency [5] is reported as 0.877 µM (active), the Potency [6] is reported as 8.33 µM (active) and the Potency [7] is reported as 11.7 µM (active). For the same molecule, the Potency [8] was 34 µM (active) and the Potency [9] was “inactive”.
With `C/C=C1/CN2C3CC1C1C=CC(=O)N4c5ccccc5[C@@]3(C[C@@H]2C2=C[C@H]3C5CC6N(CC[C@@]67c6ccccc6N(C2=O)[C@@H]37)C/C5=C/C)[C@H]14` (stereo partly specified) the Potency [5] was 15.6 µM (active), the Potency [10] was 1.06 µM (active) and the Potency [11] was 3.31 µM (active).
For `CC(=O)c1c(C)cc2c(c1O)C(=O)c1c(O)cc(O)cc1C2=O`, the Potency [12] was “inactive”, the Potency [6] was “inactive” and the Potency [10] was “inactive”. For the same molecule, the Potency [13] was “inactive”, the Potency [11] was “inactive” and the Potency [14] was “inactive”. The Potency [8] was “inactive”.
With `CC[C@H](O)CCCCC[C@@H]1NC(=O)[C@H]2CCCCN2C(=O)[C@H]([C@H](C)CC)NC(=O)[C@H](Cc2cn(OC)c3ccccc23)NC1=O` the Potency [5] was 15.6 µM (active), the Potency [6] was 23.5 µM (active) and the Potency [10] was 1.49 µM (active). The Potency [11] was “inactive” and the Potency [8] was “inactive”.
With `CC(C)=CCC/C(C)=C/Cc1cc([C@@H]2CC(=O)c3c(cc(O)c(CC=C(C)C)c3O)O2)ccc1O` the Potency [5] was 6.97 µM (active), the Potency [10] was 16.7 µM (active) and the Potency [7] was “inactive”. For the same molecule, the Potency [13] was 23.4 µM (active), the Potency [11] was 20.9 µM (active) and the Potency [14] was “inactive”.
For `C/C=C/C(=O)C1(O)CC2CC(C(=O)O)CC(C)C2C1C1=C2C(=O)NC(=O)C2=C(CCCCC)C(C)O1` (stereo unspecified), the Potency [5] was 49.3 µM (active), the Potency [10] was “inactive” and the Potency [7] was 7.41 µM (active). The Potency [11] was 1.17 µM (active) and the Potency [14] was “inactive”.
In the case of `CC(C)=CC[C@H]1C[C@@]2(CC=C(C)C)C(=O)[C@](CC=C(C)C)(C(=O)C(C(=O)c3ccccc3)=C2O)C1(C)C`, the Potency [5] is reported as 4.4 µM (active), the Potency [6] is reported as 14.8 µM (active) and the Potency [7] is reported as “inactive”. The Potency [13] was 7.41 µM (active), the Potency [11] was “inactive” and the Potency [8] was “inactive”.
With `Oc1ccc(C2Oc3cc(O)c4c(c3[C@@H]2c2cc(O)cc(O)c2)[C@H]2C(c3ccc(O)cc3)c3c(O)cc5c(c3[C@H]2C4c2ccc(O)cc2)[C@H](c2cc(O)cc(O)c2)C(c2ccc(O)cc2)O5)cc1` (stereo partly specified) the Potency [5] was 15.6 µM (active), the Potency [12] was 16.7 µM (active) and the Potency [6] was 4.18 µM (active). The Potency [11] was “inactive” and the Potency [8] was “inactive”.
In the case of `CC1=C2CC[C@]3(C)[C@H](CC=C4[C@@H]5CC(C)(C)CC[C@@H]5C(=O)[C@H](O)[C@]43C)[C@@]2(C)C=C(O)C1=O`, the Potency [5] is reported as 39.2 µM (active), the Potency [7] is reported as “inactive” and the Potency [8] is reported as “inactive”.
